According to the supplement of paper PMC12669032:
Unmarked numbers belong to inactive results.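 The calls were made as follows: active = AUC reduced over 20% with Padj below 0.05 in at least 2 of 3 replicates; inactive = otherwise.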

What was measured:
Experiment in all cases: growth AUC relative to DMSO control (median of replicates) (fraction); higher = more growth (less inhibition), active = hit call of the paper
Conditions in all cases: 20 µM; 24 h
Akkermansia muciniphila = system: Akkermansia muciniphila
Procedure, shortened: (§1)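 OD600 was recorded every hour for 24 h in anaerobic monocultures of gut bacteria kept at 37 °C in mGAM, seeded at OD600 0.05 and given 20 µM compound in 1% DMSO. The area under each growth curve was scaled to the plate median of solvent-only wells, or to row and column medians for the industrial chemical plate. Before this step, the minimum OD was set to 0. Reported values are medians of three biological replicates run on separate days.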

Bacteroides caccae = system: Bacteroides caccae
Procedure, shortened: as §1

Bacteroides clarus = system: Bacteroides clarus
Procedure, shortened: as §1

Bacteroides dorei = system: Bacteroides dorei
Procedure, shortened: as §1

Bacteroides stercoris = system: Bacteroides stercoris
Procedure, shortened: as §1

[1] = system: Bacteroides thetaiotaomicron
Procedure, shortened: as §1

Bacteroides uniformis = system: Bacteroides uniformis
Procedure, shortened: as §1

[2] = system: Bifidobacterium longum subsp. longum
Procedure, shortened: as §1

Clostridium difficile = system: Clostridium difficile
Procedure, shortened: as §1

Collinsella aerofaciens = system: Collinsella aerofaciens
Procedure, shortened: as §1

Row | Compound | growth AUC (Akkermansia muciniphila) | growth AUC (Bacteroides caccae) | growth AUC (Bacteroides clarus) | growth AUC (Bacteroides dorei) | growth AUC (Bacteroides stercoris) | growth AUC [1] | growth AUC (Bacteroides uniformis) | growth AUC [2] | growth AUC (Clostridium difficile) | growth AUC (Collinsella aerofaciens)
1 | CC(C)c1nn(C(=O)NC(C)(C)C)c(=O)n1N | 0.95 | 1.04 | 0.976 | 1.02 | 1.08 | 0.976 | 1 | 0.999 | 1 | 1.05
2 | NC1=C(Cl)C(=O)c2ccccc2C1=O | 0.886 | 1.12 | 0.716 (active) | 0.965 | 0.83 | 0.906 | 0.88 | 0.887 | 0.938 | 1.01
3 | CCOC(=O)[C@@H](C)Oc1ccc(Oc2nc3ccc(Cl)cc3o2)cc1 | 0.975 | 0.971 | 0.966 | 0.983 | 1.03 | 1.01 | 0.929 | 1 | 1.03 | 1.02
4 | CCCCCCCC/C=C\CCCCCCCC(N)=O | 0.936 | 0.999 | 0.991 | 0.977 | 0.875 | 0.982 | 0.998 | 0.849 | 1.01 | 0.857
5 | CNC(=O)/C(=N/OC)c1ccccc1CO/N=C(C)/C(=N/OC)C(/C)=N/OC | 0.957 | 0.983 | 0.98 | 1 | 0.991 | 0.976 | 0.976 | 0.989 | 0.979 | 1.03
6 | CC(=O)CC(c1ccccc1)c1c(O)c2ccccc2oc1=O (stereo not given) | 0.913 | 1.01 | 0.93 | 1.02 | 0.965 | 0.952 | 0.952 | 1 | 0.998 | 0.966
7 | COC(=O)CCCOc1ccc(Cl)cc1Cl | 1.01 | 0.964 | 1.02 | 0.922 | 0.997 | 1.01 | 0.945 | 1.04 | 0.973 | 0.987
8 | CNC(=O)Nc1nc2ccccc2s1 | 0.957 | 0.953 | 0.999 | 0.959 | 1.1 | 1.01 | 0.966 | 0.955 | 0.969 | 0.942
9 | CCCCCCCCSCCO | 1.06 | 0.954 | 0.967 | 1.02 | 0.918 | 0.975 | 1 | 1.04 | 0.983 | 0.949
10 | COc1cc(OC)nc(NC(=O)NS(=O)(=O)c2c(-c3nnn(C)n3)cnn2C)n1 | 1.13 | 0.99 | 1 | 0.94 | 1.08 | 1.01 | 1 | 1.01 | 0.961 | 0.978
11 | C/C=C/C=C/CCCCCCCO | 0.879 | 1.03 | 0.982 | 1.02 | 1.07 | 0.969 | 1 | 1.01 | 0.984 | 1.02
12 | CCCCOC(=O)C(C)Oc1ccc(Oc2ccc(C(F)(F)F)cn2)cc1 (stereo not given) | 1.13 | 1.01 | 0.977 | 0.951 | 1.08 | 0.959 | 0.891 | 0.681 (active) | 1.01 | 0.963
13 | CC1CN(C2CCCCCCCCCCC2)CC(C)O1 (mixture of isomers) | 0.892 | 1.01 | 0.967 | 1.06 | 0.84 | 0.985 | 1.08 | 0.985 | 0.961 | 0.915
14 | O=C(O)COc1ccc(Cl)cc1CO | 1.15 | 0.99 | 0.995 | 0.721 | 0.938 | 0.971 | 0.98 | 1 | 1.03 | 0.96
15 | CCCCOCN(C(=O)CS(=O)(=O)[O-])c1c(CC)cccc1CC.[Na+] | 0.979 | 0.997 | 0.997 | 1.01 | 0.923 | 0.934 | 1.03 | 1.07 | 1.02 | 1.01
16 | Cl.NCCO/C=C/[C@H](N)C(=O)O | 1.02 | 0.952 | 1.08 | 1.03 | 1.16 | 1 | 1.01 | 1.05 | 1.02 | 1.03
17 | Cc1nn(C)c(OCC(=O)c2ccccc2)c1C(=O)c1ccc(Cl)cc1Cl | 1.04 | 0.955 | 0.978 | 0.987 | 1.17 | 0.933 | 0.852 | 0.992 | 0.947 | 1.01
18 | Cc1c(C(=O)c2c[nH]n(C)c2=O)ccc(S(C)(=O)=O)c1C1=NOCC1 | 0.937 | 1.03 | 0.983 | 0.989 | 0.895 | 1 | 1.01 | 1.13 | 1 | 0.976
19 | CCCCC(CC)CN1C(=O)C2C(C1=O)[C@H]1C=C[C@@H]2C1 (mixture of isomers) | 1.11 | 1 | 1.03 | 0.974 | 1.06 | 0.985 | 0.972 | 1.05 | 1.03 | 1.12
20 | CCOC(=O)Cn1c(=O)sc2cccc(Cl)c21 | 0.779 | 0.987 | 0.979 | 0.97 | 1 | 0.999 | 0.957 | 1.04 | 0.997 | 0.936
21 | Cc1cc(C)c(C2=C(O)C3(CCCC3)OC2=O)c(C)c1 | 1.01 | 1.01 | 1.02 | 1.01 | 1.08 | 0.986 | 0.989 | 1.04 | 1.04 | 1.04
22 | CCc1ccc(O)cc1 | 0.993 | 0.884 | 1.01 | 0.95 | 1.24 | 0.989 | 1.01 | 1.01 | 0.957 | 0.919
23 | C[C@@]1(c2ccccc2)NC(=O)N(Nc2ccccc2)C1=O | 0.931 | 1.04 | 0.973 | 1 | 0.965 | 0.992 | 1.01 | 0.96 | 1 | 1.02
24 | CCC([O-])=C1C(=O)CC(C(=O)[O-])CC1=O.[Ca+2] (stereo not given) | 0.965 | 1 | 0.998 | 0.996 | 1.1 | 0.958 | 1.01 | 1.03 | 1 | 0.995
25 | CSC(=O)c1cccc2nnsc12 | 0.851 | 1.04 | 0.997 | 0.978 | 1.07 | 0.961 | 1 | 1.04 | 1 | 1.01
26 | COC(=O)c1cccc(C)c1S(=O)(=O)NC(=O)Nc1nc(OCC(F)(F)F)nc(N(C)C)n1 | 0.973 | 0.963 | 0.995 | 1.01 | 1.01 | 0.985 | 0.981 | 0.992 | 0.987 | 1.01
27 | CCC/C(=N\OCC(C)Oc1ccc(Cl)cc1)C1=C(O)CC(C2CCCSC2)CC1=O (stereo not given) | 0.924 | 0.949 | 0.958 | 1 | 0.843 | 0.901 | 0.939 | 0.91 | 1.02 | 0.973
28 | COC(=O)c1ccc(C(F)(F)F)nc1S(=O)(=O)[N-]C(=O)Nc1nc(OC)cc(OC)n1.[Na+] | 0.963 | 1.01 | 0.997 | 1.01 | 0.908 | 0.993 | 0.978 | 0.938 | 1.05 | 1.03
